Data from PubChem BioAssay AID1918 (Vanderbilt High Throughput Screening Facility, 2009).
Among all 130,000 compounds or so, about 2,500 (1.9%) were called active.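 How the source made its calls: active means signal ratio slope over the read window, or its plate-corrected B-score, at least 3 SD from the plate mean, either direction; inactive means the rest.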 The entries come from a sample that favours actives as a whole.

molecular target: ATP-sensitive inward rectifier potassium channel 1 (Homo sapiens) (UniProt P48048); assay: Kir1.1 channel activity modulation, library screen – cell-based, thallium flux, MLSMR library, primary screen (AID 1918); conditions: Tet-inducible ROMK, thallium flux fluorescence; at 10 µM; actives lie on both sides;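 further: B-score of the F/F0 ratio slope over 7 to 12 s after thallium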
Sequence (P48048 whole entry, looked up): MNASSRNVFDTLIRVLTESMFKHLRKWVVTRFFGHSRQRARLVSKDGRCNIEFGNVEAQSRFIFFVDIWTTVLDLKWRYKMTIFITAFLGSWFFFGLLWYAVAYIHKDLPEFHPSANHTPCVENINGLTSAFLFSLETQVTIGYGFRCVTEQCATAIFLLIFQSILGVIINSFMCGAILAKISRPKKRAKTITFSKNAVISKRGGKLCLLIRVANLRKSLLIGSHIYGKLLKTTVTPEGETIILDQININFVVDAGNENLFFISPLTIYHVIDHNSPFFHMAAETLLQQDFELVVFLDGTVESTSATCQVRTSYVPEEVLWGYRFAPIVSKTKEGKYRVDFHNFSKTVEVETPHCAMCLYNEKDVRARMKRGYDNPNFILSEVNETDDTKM

B-score, inactive:
O=C(CN1C(=O)NC2(CCCCCC2)C1=O)NC1CC1 -0.159, CN1CCNC(=O)C1CC(=O)N1CC=C(c2ccc(F)cc2)CC1 (stereo unspecified) -0.128, O=C(CCC(=O)OCc1ccc(Cl)cc1)Nc1ccccc1 1.21, O=C(CN1CCC(O)(c2ccccc2)CC1)Nc1ccc2c(c1)OCCO2 0.414, OCC1(Cc2ccccc2C(F)(F)F)CCN(Cc2cccc3cnccc23)CC1 -2.15, CCOC(=O)c1ccc(N2C(=O)CC(N3CCN(C(=O)c4ccccc4)CC3)C2=O)cc1 (stereo unspecified) -0.67, COc1ccc(-n2c(O)c(C=NCC(c3ccco3)N3CCCC3)c3ccccc3c2=O)cc1OC (stereo unspecified) 0.182, O=C(CCC1CCCN(C(=O)Cc2ccc(F)cc2)C1)N1CCN(c2ccccn2)CC1 (stereo unspecified) 2.32, Cc1ccc(C(=O)N2CCN(S(=O)(=O)N3CCOCC3)CC2)cc1 -0.0164, Cc1ccc([N+](=O)[O-])c(OCCCNCC(C)O)c1 (stereo unspecified) -0.00821, Cc1cccc(N(CC(O)CN(C)C)S(=O)(=O)c2ccccc2)c1 (stereo unspecified) 0.476, CCn1cc(C(=O)NCc2ccc3c(c2)OCO3)c2cc(OC)c(OC)cc2c1=O 2.18, COc1ccc(N(CC(=O)Nc2ccc(C)cc2C)S(=O)(=O)c2ccccc2[N+](=O)[O-])c(OC)c1 -0.208, COc1cc(/C=C/C(=O)OCC(=O)NC(=O)NCc2ccccc2)ccc1OCC#N 0.107, COc1cccc(C(=O)Nc2cccnc2)c1OC 1.32, COCCn1c(Cc2cccn2C)nnc1SCC(=O)Nc1nccs1 -0.191, Cc1ccc(C(=O)N2CCCC(c3ccccc3)=N2)cc1 -0.95, COc1cccc(-n2c(=S)[nH]c3c(oc4ccccc43)c2=O)c1 -0.508, COC(=O)COc1cccc2c(=O)n(CC(=O)NCCc3ccc(OC)c(OC)c3)ccc12 -0.562, Cc1c(NC(=O)Nc2ccccc2)cccc1[N+](=O)[O-] 1.03, COc1ccc(CCNC(=O)CSc2nnc(CNC(=O)c3cccs3)o2)cc1OC -0.208

B-score, active:
O=C(Nc1ccccc1-c1ccccc1)c1cccs1 -3.72, O=C(CN1CCCCCC1)NCCN1C(=O)S/C(=C\c2ccccc2Cl)C1=O -2.58, COc1ccc(N=Cc2c(O)[nH]c3ccccc23)cc1OC 2.81, COc1ccc([N+](=O)[O-])cc1N(CC(O)CN(CC(C)C)CC(C)C)S(=O)(=O)c1ccc(C)cc1 (stereo unspecified) -3.76, COC(=O)C[n+]1cccc2ccccc21 -4.33
